Test results published in PubChem BioAssay AID588497 (NMMLSC, 2011).
Screen size: about 360,000 compounds; about 780 (0.22%) were called active. About 4% were inconclusive and are not listed. Rule as the data show it: active = inhibition above about 35% (passing the limit was not always enough); inconclusive = no clear call, values can overlap the other calls. Shown is part of a subset that was picked to be rich in actives.

test system: Botulinum neurotoxin type F light chain protease (Clostridium botulinum); experiment: BoNT/F light chain protease inhibitors, primary screen, biochemical, flow cytometry, MLPCN library (AID 588497); conditions: Multiplex microsphere protease cleavage assay, at 10 µM, active compounds read high; also: plate controls were buffer without enzyme for full effect and enzyme alone for no effect

Structure (SMILES)	inhibition
O=C1C(Sc2cccc(F)c2)=C[C@@]2(O)CC[C@@H](O)[C@]1(Sc1cccc(F)c1)[C@H]2O	-5.7% (inactive)
Cc1ccc(CC2(C)C(=O)Nc3ccc(OC(F)(F)F)cc32)cc1 (stereo not given)	-5% (inactive)
COc1cc(N2CCCC2)c(OC)cc1/C=C(/C#N)c1cccc(Br)c1	169% (active)
CC1(Cc2ccccc2C#N)C(=O)Nc2ccc(-c3ccc4[nH]ccc4c3)cc21 (stereo not given)	-3.4% (inactive)
CCCCC(=O)N(C)c1c(CC)nc2c(OCc3ccc(Cl)cc3Cl)cccn12	-1.2% (inactive)
COc1cccc(CNc2nc(NCc3ccccc3OC)nc3ccsc23)c1	-10.7% (inactive)
CC(=O)c1cccc(NC(=O)N2CCCC2C(=O)NCCc2ccccc2)c1 (stereo not given)	35.3% (active)
CCc1nc2c(OCc3ccc(C(F)(F)F)cc3)cccn2c1N(C)C(=O)CC(C)C	0.4% (inactive)
CNS(=O)(=O)c1cccc(C(=O)NC2CCCc3ccccc32)c1 (stereo not given)	2.8% (inactive)
CC1(C)CC(=O)C=C(N2CCCC2)C1	43.8% (active)
COc1cc(F)ccc1-c1cc(C(=O)NCC2CCCCC2)[nH]n1	-7.3% (inactive)
Cc1cc2nc(-c3ccc(Cl)cc3)c(Cc3cccc(F)c3)n2c(C)c1Br	-1.2% (inactive)
CCOCCn1c(C(C)C)nc2ccccc21	2.9% (inactive)
COc1ccc(-n2c(-c3ccc(Cl)cc3)n[nH]c2=S)c(OC)c1	-4.7% (inactive)
COc1ccc(C(c2nnnn2C2CCCC2)N2CCN(C/C=C/c3ccccc3)CC2)cc1 (stereo not given)	-6.6% (inactive)
Cc1ccc(NS(=O)(=O)c2cc3c(cc2Br)NC(=O)CO3)cc1C	0.3% (inactive)
CCCCCc1c(Cc2ccccc2)ncn1CCc1ccccc1OC	-7% (inactive)
OC(c1ccccc1)(c1ccccc1)C1CCN(CCCOc2ccccc2)CC1	0.4% (inactive)
CC(=O)c1cccc(-c2cnc3c(NC=O)cc(-c4ccccc4Oc4ccccc4)cn23)c1	-5.9% (inactive)
O=C(Nc1nnc(C2CC2)s1)c1ccccn1	-19.8% (inactive)
O=S(=O)(NC1CCCCC1N1CCCCC1)c1ccc(Cl)cc1 (stereo not given)	24.7% (inactive)
CC(C)Cc1nnc(NC(=O)CCC(=O)Nc2ccc3cn[nH]c3c2)s1	43.7% (active)
O=C(O)c1cc(S(=O)(=O)NC2CCCc3ccccc32)ccc1O (stereo not given)	49% (active)

Structure (SMILES)	inhibition
CCCCn1nnnc1C(c1cccc(OC)c1OC)N1CCN(C/C=C/c2ccccc2)CC1 (stereo not given)	-4.8% (inactive)
Cc1cc(C(=O)NNC(=O)CCC2CCCCC2)c(C)o1	0.3% (inactive)
O=C(CC[C@H]1O[C@@H](n2ccc(=O)[nH]c2=O)[C@H](O)[C@@H]1O)N[C@H](Cc1ccccc1)C(=O)NCCCN1CCCC1=O	1.4% (inactive)
CCCc1c(-c2ccccc2F)ncn1Cc1ccccc1OC	-10.4% (inactive)
CC1CN(Cc2ccccc2)C(=S)NC1=O (stereo not given)	0.1% (inactive)
COc1cncc(-c2cnc3sc(NCCc4ccccn4)nn23)c1	-4.1% (inactive)
Cn1c(=O)c2c(nc(NCc3ccccc3)n2CC(N)=O)n(C)c1=O	-8.9% (inactive)
O=C(Nc1nnc(CCc2ccccc2)s1)C1CCCO1 (stereo not given)	37% (active)
CC(=O)Nc1cc(-c2ccccc2F)cn2c(-c3cccc(C(F)(F)F)c3)cnc12	1.3% (inactive)
Oc1cccc2cc(-c3ccncc3)cnc12	-5.1% (inactive)
O=S1(=O)N=C(N(CCO)/N=C/c2ccccc2F)c2ccccc21	74.7% (active)
CC1Cc2ccccc2N1C1=CC(=O)CC(C)(C)C1 (stereo not given)	-1.7% (inactive)
CCc1nc2ccccc2n(CCOCCOCCn2c(=O)c(CC)nc3ccccc32)c1=O	-0.5% (inactive)
Cc1nn(C)c(C)c1Sc1ccccc1N	-4.3% (inactive)
Cc1cc(Cl)ccc1-c1nc(NCCN(C)C)nc2ccsc12	-4.9% (inactive)
CN(C)c1ccc(/C=C2\NC(=S)N(Cc3ccccc3)C2=O)cc1	35.7% (active)
CCCN1C2CCCC1CC(NC(=O)c1cccc(OC)c1)C2 (stereo not given)	34.7% (active)
Cc1cc(=O)n(C)c(=O)n1CCCNc1ccccc1	6.9% (inactive)
CCc1ccc(OC2(C)CCN(CCOc3ccc(C)cc3)C2)cc1 (stereo not given)	-9.6% (inactive)
COC(=O)CNc1nc(Cl)nc(N2CCC(C)CC2)n1	-7.3% (inactive)
COc1ccc(/C=C/C(=O)c2c(O)cc(OC)cc2OC)cc1	-3.2% (inactive)
CSCCC(c1nnnn1Cc1ccccc1)N1CCN(C/C=C/c2ccccc2)CC1 (stereo not given)	-9.9% (inactive)
NC(Cc1ccccc1)c1csc(Nc2cc(Oc3ccccc3)ncn2)n1 (stereo not given)	-21.7% (inactive)

Structure (SMILES)	inhibition
CN1CCN(c2ccc(NC(=O)c3ccccc3)cc2)CC1	38.8% (active)
Oc1ccccc1N1CCN(C(=S)NCc2ccccc2)CC1	-13.6% (inactive)
COc1nc(NC2CCCCC2)nc(N2CCCCCC2)n1	8.2% (inactive)
CC(=O)N1Cc2cc(C(=O)NCc3cccc(F)c3)nc(-c3cccc(C4=CCCCC4)c3)c2[C@H]1CCO	-0.7% (inactive)
Cc1cccc(-c2cnc(C(O)c3ccc4ccccc4c3)[nH]2)c1 (stereo not given)	-3.1% (inactive)
CCN1CCN(C2CCCCC2NS(=O)(=O)c2ccc(Cl)cc2)CC1 (stereo not given)	-2% (inactive)
COc1ccccc1CNC(=O)C1CCN(S(C)(=O)=O)CC1	-1.3% (inactive)
NCCCNC(=S)NCCCN(Cc1ccc(Cl)cc1)c1ccc(Br)cn1	-47.9% (inactive)
CCC(c1nnnn1-c1ccc2c(c1)OCCO2)N1CCN(c2ccc(C(F)(F)F)cn2)CC1 (stereo not given)	6.4% (inactive)
COc1cccc(NC(=O)N2C3CCCC2CC(NC(C)=O)C3)c1 (stereo not given)	28.5% (inactive)
CC(C)(C)CC(=O)Nc1nc(C(N)Cc2ccc(C(F)(F)F)cc2)cs1 (stereo not given)	-15.5% (inactive)
CN(C)C1CN(Cc2cn(Cc3ccccc3)nn2)S(=O)(=O)C1 (stereo not given)	-1.7% (inactive)
CN(C)C(=O)c1cccc(-c2cnc3sc(NCc4ccc5c(c4)OCO5)nn23)c1	-7.5% (inactive)
CC(NCC(=O)Nc1cc(Cl)cc(Cl)c1)c1ccccc1 (stereo not given)	2.2% (inactive)
Cc1c(NC(=O)c2c([N+](=O)[O-])cnn2C)c(=O)n(-c2ccccc2)n1C	-13.3% (inactive)
CCc1nc2ccc(C(=O)NCc3ccc(OC)cc3)cn2c1N(CC)Cc1cccc(Br)c1	-5.2% (inactive)
COc1ccccc1CNC(=O)C1Cc2ccccc2C(=O)O1 (stereo not given)	40.9% (active)
C=C1C(=O)OC2C1CCC(C)=CCCC1(C)OC21 (stereo not given)	-2.6% (inactive)
COc1ccccc1-n1c(-c2cc(-c3ccco3)[nH]n2)n[nH]c1=S	40.9% (active)
O=C(NCCc1ccc(Cl)cc1)C1CCCN1C(=O)NCc1ccccc1 (stereo not given)	-20.3% (inactive)
Cc1cccc(C)c1NC(=S)N1CCCCCC1	4.7% (inactive)
O=C(Nc1ccc(-c2nnc(-c3ccccc3)o2)cc1)C1CCCO1 (stereo not given)	-1.7% (inactive)
COc1ccc(CC(N)c2csc(NC(=O)Cc3ccccc3)n2)cc1 (stereo not given)	-9.3% (inactive)

Structure (SMILES)	inhibition
CCc1nc2ccc(C(=O)Nc3cccc(OC)c3)cn2c1N(CCC(C)C)CCN(C)C	3% (inactive)
CC(C)Oc1ccc(C(=O)Nc2cc(=O)n(C)c(=O)n2C)cc1	-0.5% (inactive)
COC(=O)C[n+]1cccc2ccccc21	10% (inactive)
Cc1ccc(Cc2c(-c3ccco3)nc3ccc(Cl)cn23)cc1	-6% (inactive)
COc1ccccc1-c1cnn2c(N3CCOCC3)cc(C)nc12	38.5% (active)
CCOc1nnc(C)c2c(C)n(-c3cccc(Cl)c3)nc12	46.5% (active)
CCC(C)(C(=O)NC1CCCCC1)N(C)C(=O)c1ccc2c(c1)OCO2 (stereo not given)	4% (inactive)
COC(=O)c1sccc1NC(=O)CCC1CCCC1	1.8% (inactive)
O=C(NC(c1ccc(Cl)cc1)c1cnccn1)C1CCN(Cc2ccc(Cl)cc2)CC1 (stereo not given)	-2.2% (inactive)
CN(CC(=O)Nc1ccc(Cl)cc1)C(=O)c1ccc(COc2ccccc2)cc1	8.6% (inactive)
Cc1ccc(C(NC(=O)C2CCN(CCOc3ccc(Cl)cc3Cl)CC2)c2ccccn2)cc1 (stereo not given)	4.2% (inactive)
CN(C(=O)CN1CCN(c2cc(-c3ccc(OCc4ccccc4)cc3)ncn2)CC1)c1ccccc1	-2.5% (inactive)
Cc1nc2c(OCc3cccc(Cl)c3)cccn2c1N(C)CC1CC1	-6.3% (inactive)
Cc1nc2c(OCC(=O)C(C)(C)C)cccn2c1N(C)Cc1cccs1	4.6% (inactive)
CCN(CC)C(=O)CN(c1cccc(OC)c1)S(=O)(=O)c1ccc(C)cc1	-9.7% (inactive)
Cc1ccc2[nH]cc(CCNC(=O)c3ccc([N+](=O)[O-])cc3)c2c1	-0.3% (inactive)
CCOC(=O)c1ccc(-c2ccc3ncnc(N(C)Cc4sccc4C)c3c2)o1	6.1% (inactive)
NC(c1csc(NC(=O)Nc2ccccc2Oc2ccccc2)n1)c1ccccc1Cl (stereo not given)	-12.1% (inactive)
CC(C)C[C@H]1CNC(=S)N1C[C@H]1CCCN1C[C@H](Cc1ccc(O)cc1)N1C[C@H](Cc2ccc(O)cc2)N(CC2CCCCC2)C1=S	-11% (inactive)
Cc1cccnc1C(NC(=O)C1CCN(Cc2ccc(Cl)c(Cl)c2)CC1)c1ccc(Cl)cc1 (stereo not given)	-0.6% (inactive)
O=C(C[n+]1cc(Br)cc2ccccc21)c1ccc(F)cc1	41.8% (active)
